# In ChEMBL document CHEMBL3988442, “University of Dundee, Small-Polar-MMV Screening Library” (2021):
# For part of these data: Potency and affinity values are given separately.
# How the values were obtained:
# Design in all cases: scale not given: direction of the effect not stated beside the values
# [1] = target: Protein translocase subunit SecA (Escherichia coli (strain K12)) (UniProt P10408); experiment: Assay to Identify E. coli SecA ATPase Inhibitors; assay type: functional; conditions: 30 µM
# [2] = target: T1, Ubiquitin-activating enzyme e1, putative (Leishmania donovani (strain BPK282A1)) (UniProt E9BSI1); experiment: Leishmania donovani Ubiquitin Activating Enzyme (LdE1); assay type: functional; conditions: 30 µM
# T1 sequence (whole entry): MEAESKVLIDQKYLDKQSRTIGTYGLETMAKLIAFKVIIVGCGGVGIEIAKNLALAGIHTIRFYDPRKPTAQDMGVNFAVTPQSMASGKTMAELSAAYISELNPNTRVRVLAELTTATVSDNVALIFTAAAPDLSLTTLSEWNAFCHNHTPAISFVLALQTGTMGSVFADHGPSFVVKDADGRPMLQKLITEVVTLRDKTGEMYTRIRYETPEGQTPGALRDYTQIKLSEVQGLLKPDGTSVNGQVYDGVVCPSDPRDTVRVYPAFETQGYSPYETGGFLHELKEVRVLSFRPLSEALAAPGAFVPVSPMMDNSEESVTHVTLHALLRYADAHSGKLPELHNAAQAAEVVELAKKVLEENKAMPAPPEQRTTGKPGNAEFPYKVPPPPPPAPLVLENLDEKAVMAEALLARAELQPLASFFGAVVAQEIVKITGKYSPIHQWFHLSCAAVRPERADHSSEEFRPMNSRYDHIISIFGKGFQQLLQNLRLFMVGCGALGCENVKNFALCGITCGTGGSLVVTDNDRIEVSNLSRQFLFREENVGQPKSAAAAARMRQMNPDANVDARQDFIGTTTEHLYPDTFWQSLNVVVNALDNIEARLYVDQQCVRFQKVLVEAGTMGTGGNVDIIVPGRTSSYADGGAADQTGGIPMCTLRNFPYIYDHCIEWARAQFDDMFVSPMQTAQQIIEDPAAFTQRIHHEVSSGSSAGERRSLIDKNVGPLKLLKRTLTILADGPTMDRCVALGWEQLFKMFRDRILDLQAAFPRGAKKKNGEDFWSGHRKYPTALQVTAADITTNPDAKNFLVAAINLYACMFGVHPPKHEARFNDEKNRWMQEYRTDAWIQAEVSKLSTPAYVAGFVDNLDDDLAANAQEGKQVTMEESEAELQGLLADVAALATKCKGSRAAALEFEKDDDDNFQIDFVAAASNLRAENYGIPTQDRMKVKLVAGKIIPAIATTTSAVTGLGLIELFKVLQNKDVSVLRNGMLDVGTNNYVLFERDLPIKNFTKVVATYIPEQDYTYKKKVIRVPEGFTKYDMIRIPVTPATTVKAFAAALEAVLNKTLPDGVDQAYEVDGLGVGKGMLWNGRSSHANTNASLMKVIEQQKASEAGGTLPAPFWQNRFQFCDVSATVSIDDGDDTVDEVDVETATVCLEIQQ
# [3] = target: Sialic acid-binding Ig-like lectin 9 (Homo sapiens) (UniProt Q9Y336); experiment: Hs-Siglec9 ALPHAscreen SOP 20170721; conditions: 10 µM
# Trypanosoma cruzi = experiment: Trypanosoma cruzi phosphomannomutase and mannose-1-phosphate guanylyltransferase assay; assay type: functional; conditions: 10 µM
# [4] = target: T2, Arginase-2, mitochondrial (Homo sapiens) (UniProt P78540); experiment: in vitro enzyme assay to detect the production of urea directly proportional to the activity of Arginase II; assay type: functional; conditions: 33.3 µM; further: in the data most compounds retested in dose-response had high values
# T2 sequence (whole entry): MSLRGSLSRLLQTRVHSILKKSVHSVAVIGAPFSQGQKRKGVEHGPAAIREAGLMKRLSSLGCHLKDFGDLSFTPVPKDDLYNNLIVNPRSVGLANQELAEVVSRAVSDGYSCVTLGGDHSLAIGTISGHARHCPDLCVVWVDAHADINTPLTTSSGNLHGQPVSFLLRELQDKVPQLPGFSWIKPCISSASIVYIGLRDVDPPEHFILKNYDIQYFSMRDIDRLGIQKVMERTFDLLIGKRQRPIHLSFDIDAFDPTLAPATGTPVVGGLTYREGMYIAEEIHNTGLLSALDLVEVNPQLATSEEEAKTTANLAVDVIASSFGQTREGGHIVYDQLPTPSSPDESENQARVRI
# [5] = target: T3, Proteasome subunit beta (Trypanosoma cruzi) (UniProt O96673); experiment: Trypanosoma cruzi proteasome chymotrypsin-like activity (TcProtChymo) assay.; further: in the data most compounds retested in dose-response had high values; assay type: functional; conditions: 9.37 µM
# T3 sequence (whole entry): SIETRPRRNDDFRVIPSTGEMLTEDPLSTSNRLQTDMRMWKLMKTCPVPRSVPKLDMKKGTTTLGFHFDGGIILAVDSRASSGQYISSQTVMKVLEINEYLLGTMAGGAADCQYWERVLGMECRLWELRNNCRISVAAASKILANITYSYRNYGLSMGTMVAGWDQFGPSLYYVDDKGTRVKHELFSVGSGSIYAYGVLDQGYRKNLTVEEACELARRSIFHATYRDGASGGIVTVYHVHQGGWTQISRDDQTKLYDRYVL
# Homo sapiens = species on record: Homo sapiens; experiment: To identify inhibition of the IFN signalling (Jak-Stat) pathway via expression of an eGFP reporter gene under the control of an IFN-stimulated response element (ISRE) containing MxA promoter.; assay type: functional; conditions: 30 µM
# [6] = target: T4, Tyrosyl-tRNA synthetase, putative (Trypanosoma cruzi (strain CL Brener)) (UniProt Q4DSP6); experiment: Trypanosoma cruzi tyrosyl tRNA synthetase (TcYRS) _High Tyrosine SOP; assay type: functional; conditions: 30 µM; further: in the data most compounds retested in dose-response had high values
# T4 sequence (whole entry): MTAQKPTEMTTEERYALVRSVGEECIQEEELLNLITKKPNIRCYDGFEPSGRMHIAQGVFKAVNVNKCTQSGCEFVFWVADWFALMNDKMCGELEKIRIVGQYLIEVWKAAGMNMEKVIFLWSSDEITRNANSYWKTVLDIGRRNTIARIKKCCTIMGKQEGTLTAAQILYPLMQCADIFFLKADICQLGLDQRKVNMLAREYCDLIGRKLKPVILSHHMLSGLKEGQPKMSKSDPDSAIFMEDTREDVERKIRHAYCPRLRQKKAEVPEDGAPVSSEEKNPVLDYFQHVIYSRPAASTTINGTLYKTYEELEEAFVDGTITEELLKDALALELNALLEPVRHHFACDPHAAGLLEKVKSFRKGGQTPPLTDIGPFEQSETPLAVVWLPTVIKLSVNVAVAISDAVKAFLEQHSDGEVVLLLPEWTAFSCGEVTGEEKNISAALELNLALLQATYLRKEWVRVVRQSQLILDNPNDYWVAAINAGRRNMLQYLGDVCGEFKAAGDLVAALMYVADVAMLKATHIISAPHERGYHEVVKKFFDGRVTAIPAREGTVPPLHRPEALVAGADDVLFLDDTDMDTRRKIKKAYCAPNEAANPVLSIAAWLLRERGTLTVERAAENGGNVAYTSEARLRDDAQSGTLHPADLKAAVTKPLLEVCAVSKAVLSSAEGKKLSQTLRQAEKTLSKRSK
# [7] = target: T4, Tyrosyl-tRNA synthetase, putative (Trypanosoma cruzi (strain CL Brener)); experiment: Trypanosoma cruzi tyrosyl tRNA synthetase (TcYRS) SOP; assay type: functional; conditions: 30 µM
# [8] = target: Chromo domain-containing protein 1 (Saccharomyces cerevisiae (strain ATCC 204508 / S288c) (Baker's yeast)) (UniProt P32657); experiment: ScCHD-1 Enzyme Inhibition Assay; assay type: functional; conditions: 30 µM; further: in the data most compounds retested in dose-response had high values
# Sequence of Chromo domain-containing protein 1 (Saccharomyces cerevisiae (strain ATCC 204508 / S288c) (Baker's yeast)) (P32657 whole entry, the tested form may be a part): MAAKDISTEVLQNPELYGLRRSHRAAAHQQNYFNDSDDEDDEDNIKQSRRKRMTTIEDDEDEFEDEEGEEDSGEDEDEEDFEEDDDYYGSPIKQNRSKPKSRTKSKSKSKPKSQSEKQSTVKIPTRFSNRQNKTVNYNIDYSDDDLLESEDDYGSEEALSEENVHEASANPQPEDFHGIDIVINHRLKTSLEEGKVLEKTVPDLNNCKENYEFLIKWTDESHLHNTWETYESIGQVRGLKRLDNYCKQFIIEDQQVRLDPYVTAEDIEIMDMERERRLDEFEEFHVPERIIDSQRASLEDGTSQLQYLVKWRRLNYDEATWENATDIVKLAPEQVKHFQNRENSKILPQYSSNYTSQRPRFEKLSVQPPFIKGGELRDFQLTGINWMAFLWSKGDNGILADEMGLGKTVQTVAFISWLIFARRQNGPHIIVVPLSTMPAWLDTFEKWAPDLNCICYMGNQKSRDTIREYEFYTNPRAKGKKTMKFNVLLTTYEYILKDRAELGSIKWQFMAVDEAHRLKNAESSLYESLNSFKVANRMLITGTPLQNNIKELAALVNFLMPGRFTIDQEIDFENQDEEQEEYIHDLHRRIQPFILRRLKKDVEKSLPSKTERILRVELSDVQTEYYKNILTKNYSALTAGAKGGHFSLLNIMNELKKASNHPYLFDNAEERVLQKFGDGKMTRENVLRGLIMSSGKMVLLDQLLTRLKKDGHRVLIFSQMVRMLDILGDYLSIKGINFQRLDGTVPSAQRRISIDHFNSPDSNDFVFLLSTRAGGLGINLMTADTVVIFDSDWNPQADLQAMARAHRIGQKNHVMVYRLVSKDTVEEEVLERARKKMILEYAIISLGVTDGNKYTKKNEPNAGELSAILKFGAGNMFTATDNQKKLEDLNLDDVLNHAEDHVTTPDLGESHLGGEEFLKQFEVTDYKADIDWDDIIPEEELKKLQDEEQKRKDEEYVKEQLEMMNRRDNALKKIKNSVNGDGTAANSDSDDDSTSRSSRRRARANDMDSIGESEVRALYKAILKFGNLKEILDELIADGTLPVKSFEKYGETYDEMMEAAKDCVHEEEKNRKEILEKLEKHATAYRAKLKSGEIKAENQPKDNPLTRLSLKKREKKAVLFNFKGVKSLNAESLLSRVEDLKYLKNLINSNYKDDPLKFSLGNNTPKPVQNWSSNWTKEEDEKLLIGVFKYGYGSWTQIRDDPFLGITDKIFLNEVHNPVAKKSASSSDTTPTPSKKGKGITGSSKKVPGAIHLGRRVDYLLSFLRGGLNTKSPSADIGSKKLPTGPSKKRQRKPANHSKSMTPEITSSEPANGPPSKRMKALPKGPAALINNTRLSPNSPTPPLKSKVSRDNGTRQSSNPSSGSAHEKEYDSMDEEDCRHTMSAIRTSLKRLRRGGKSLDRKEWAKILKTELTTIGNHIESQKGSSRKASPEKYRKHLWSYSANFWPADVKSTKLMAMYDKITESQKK
# Sequence of Protein translocase subunit SecA (Escherichia coli (strain K12)) (P10408 whole entry): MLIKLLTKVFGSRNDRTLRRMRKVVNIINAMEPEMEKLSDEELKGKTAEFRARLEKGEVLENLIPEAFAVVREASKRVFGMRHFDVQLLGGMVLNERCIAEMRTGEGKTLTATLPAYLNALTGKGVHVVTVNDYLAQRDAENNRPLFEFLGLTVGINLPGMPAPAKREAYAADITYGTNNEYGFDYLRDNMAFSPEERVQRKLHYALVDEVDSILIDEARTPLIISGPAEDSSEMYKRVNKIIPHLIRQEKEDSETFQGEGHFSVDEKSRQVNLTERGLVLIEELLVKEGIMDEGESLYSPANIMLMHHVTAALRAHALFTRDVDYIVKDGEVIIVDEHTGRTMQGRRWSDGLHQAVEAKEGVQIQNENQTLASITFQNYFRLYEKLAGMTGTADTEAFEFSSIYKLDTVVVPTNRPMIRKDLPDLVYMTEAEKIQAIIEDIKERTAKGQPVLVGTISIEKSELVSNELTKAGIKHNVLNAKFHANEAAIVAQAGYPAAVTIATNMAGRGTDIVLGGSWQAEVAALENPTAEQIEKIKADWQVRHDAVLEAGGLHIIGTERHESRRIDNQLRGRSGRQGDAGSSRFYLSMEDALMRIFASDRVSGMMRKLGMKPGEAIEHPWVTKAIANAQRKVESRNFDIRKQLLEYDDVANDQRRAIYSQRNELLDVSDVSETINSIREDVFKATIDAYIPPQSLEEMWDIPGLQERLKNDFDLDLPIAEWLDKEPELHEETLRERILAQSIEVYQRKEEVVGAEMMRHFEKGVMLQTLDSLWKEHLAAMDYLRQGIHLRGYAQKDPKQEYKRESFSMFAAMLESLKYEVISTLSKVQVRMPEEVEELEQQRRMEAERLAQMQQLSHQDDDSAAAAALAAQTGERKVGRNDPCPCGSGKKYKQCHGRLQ
# Sequence of Sialic acid-binding Ig-like lectin 9 (Homo sapiens) (Q9Y336 whole entry): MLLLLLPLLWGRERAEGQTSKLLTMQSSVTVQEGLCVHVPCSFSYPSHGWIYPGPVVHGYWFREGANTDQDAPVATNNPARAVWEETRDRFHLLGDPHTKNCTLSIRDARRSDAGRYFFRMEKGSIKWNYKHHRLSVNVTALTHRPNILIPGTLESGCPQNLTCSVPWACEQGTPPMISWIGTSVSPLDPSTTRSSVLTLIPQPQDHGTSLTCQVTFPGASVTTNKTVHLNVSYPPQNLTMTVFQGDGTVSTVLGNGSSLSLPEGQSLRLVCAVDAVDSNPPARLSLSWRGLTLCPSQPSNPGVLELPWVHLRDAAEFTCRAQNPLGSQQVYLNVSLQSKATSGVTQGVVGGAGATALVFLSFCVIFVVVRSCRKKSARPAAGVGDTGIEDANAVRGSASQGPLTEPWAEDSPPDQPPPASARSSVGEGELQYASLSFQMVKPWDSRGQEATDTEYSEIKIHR
SMILES,Percent Effect [1] [%],Percent Effect [2] [%],Percent Effect [3] [%],Percent Effect (Trypanosoma cruzi) [%],Percent Effect [4] [%],Percent Effect [5] [%],Percent Effect (Homo sapiens) [%],Percent Effect [6] [%],Percent Effect [7] [%],Percent Effect [8] [%]
CN1CCCn2c(nc(CNC(=O)c3ccsc3)cc2=O)C1,-0.659,1.3,-2.49,-8.28,6.07,5.56,-5.79,1.58,5.13,-0.931
CCc1ncnc2c1CCN(Cc1ccc(OC)cc1)CC2,-4.58,-6.49,-0.0854,2.82,-2.02,-3.79,-6.35,1.58,-12.8,0.0386
Cc1noc(C2CCN(C(=O)c3ccc(N(C)C)nc3)CC2)n1,-1.18,12.8,-5.05,3.29,1.23,-0.0853,13.1,8.13,20.5,-1.36
CN1CCN(CC2CC2)C(=O)c2cnc(N3CCCC3)nc21,-7.66,0,1.44,-1,-4.88,4.16,8.07,-4.74,-10.3,-11.6
O=C(c1ncccn1)N1C[C@H]2CCC[C@@]2(COCc2cccnc2)C1,-6.88,3.9,-0.0107,-1.46,-4.45,10.3,89.1,-2.63,-7.69,-1.21
Cc1csc2ncc(-c3ccnc(N4CCCC[C@@H]4CO)n3)c(=O)n12,-2.72,-16,-2.59,-2.41,0,7.72,19.8,-3.68,-12.8,-17.9
